# Target: C2orf76
# Test: pooled miR-30 sensor sort-seq; sequence = guide strand
# Conditions: shRNA
# Note: reference of the scale not given here.
row,Sequence,sensor-assay potency score (higher = more potent)
1,TATCTTGCTTTAGAAATACGAT,-1.11
2,TTTGTAGTTCTTATAATCTTCT,-0.217
3,TATAATTTCTGAATGGTGGTGG,1.01
4,TAAAGGGATATCTTGCTTTAGA,-0.915
5,TTGTCTTTGATTTATGTGCTTG,-0.405
6,TCTTCTTTCAGCAGGAGTCTTT,-0.508
7,TTTCACTGGCGATTCCAGCTGC,0.205
8,TTTCAGAGTGCTGTCTTCTTTC,0.204
9,TGTAGTTCTTATAATCTTCTTC,0.298
10,TTCGTCATCTTCCAAACTCAAC,-1.74
11,TTTGTCTTTGATTTATGTGCTT,-0.117

# Target: C2orf79
# Test: as above
# Conditions: shRNA
row,Sequence,sensor-assay potency score (higher = more potent)
1,TTCTGTTGCAGGGTCTCGGCCA,-0.447
2,TTTAGGGTGGTCTCATCTGGGG,-0.919
3,TAACACCAAGTATTGTACCAGG,-0.742
4,TAGATCCTTTCGTAACACCAAG,-1.46
5,TATTGTACCAGGACCTGCGGCT,-0.203
6,TTAGGGTGGTCTCATCTGGGGC,-1.64
7,TACAAGTGGCGATATTCTCTGG,-0.432
8,TTCGTAACACCAAGTATTGTAC,-0.56
9,TTTCGTAACACCAAGTATTGTA,0.279
10,TTGCTCAAGCCACAGCATGTGG,-1.1
11,TCTTCTGTTGCAGGGTCTCGGC,-1.21
12,TTGTGATAGATCCTTTCGTAAC,-1.71

# Source: the OligoGym collection
